# This is a sample that favours compounds with a hit; in the whole collection about 11% have one here.
# Pf growth 96h – inhibits malaria parasite growth, 96 h. P. falciparum luciferase reporter growth, 96 h. Potency, µM (series often up to 28.7 µM), without a hit: top-dose activity change, negative = inhibition, actives largely listed as inhibitors. 320,000 tested, 6.9% active
#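 Cell-based qHTS: luciferase-tagged P. falciparum in erythrocytes (2% hematocrit, 0.05% parasitemia final) incubated with compounds for 96 hours, 37 C, 5% CO2; luciferase detection reagent then added and luminescence measured.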
# Pf growth 48h – inhibits P. falciparum growth in the first generation, 48 h; AID 504832; P. falciparum luciferase growth in erythrocytes, 48 h; 310,000 tested, 5.9% active; Potency, µM (top dose mostly 28.7 µM), for the others: at the top dose activity change, negative = inhibition, actives largely listed as inhibitors
#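 Growth was read as firefly luciferase luminescence after a 48 h, 37 C, 5% CO2 exposure of compounds to reporter-bearing P. falciparum cultures (0.1% parasitemia, 2% hematocrit final) in Albumax-supplemented RPMI 1640.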
# AMA1 RON2 block – disrupts binding of P. falciparum AMA1 to RON2; AlphaScreen AMA1-biotinylated RON2 peptide binding; Potency, µM (titrated, usually from 58.2 µM), inactives show at the highest dose activity change, negative = inhibition, usual class: inhibitors; 360,000 tested, 0.2% active; AID 720542;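 further: 0% = vehicle wells and -100% = peptide control; nearly all actives have a fitted effect of over 45% in size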
#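 AMA1 (3D7) with his tag at 25 nM final met compounds first, then biotinylated RON2 peptide at 25 nM; detection used donor plus acceptor beads, 10 µg/mL apiece, read by AlphaScreen after 30 min at room temperature.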
# AmpC inh no detg – inhibitors of E. coli AmpC beta-lactamase without detergent; AmpC nitrocefin hydrolysis, absorbance 480 nm, 0.0001% Triton; P00811; 330,000 tested, 0.52% active; Potency, µM (doses to about 57.1 µM), inactives show top-dose activity change, negative = inhibition, actives largely listed as inhibitors; AID 485341;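 further: plate controls were no compound for no effect and no enzyme for full effect; nearly all actives have a fitted effect of over 20% in size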
# Target sequence (P00811 whole entry, looked up): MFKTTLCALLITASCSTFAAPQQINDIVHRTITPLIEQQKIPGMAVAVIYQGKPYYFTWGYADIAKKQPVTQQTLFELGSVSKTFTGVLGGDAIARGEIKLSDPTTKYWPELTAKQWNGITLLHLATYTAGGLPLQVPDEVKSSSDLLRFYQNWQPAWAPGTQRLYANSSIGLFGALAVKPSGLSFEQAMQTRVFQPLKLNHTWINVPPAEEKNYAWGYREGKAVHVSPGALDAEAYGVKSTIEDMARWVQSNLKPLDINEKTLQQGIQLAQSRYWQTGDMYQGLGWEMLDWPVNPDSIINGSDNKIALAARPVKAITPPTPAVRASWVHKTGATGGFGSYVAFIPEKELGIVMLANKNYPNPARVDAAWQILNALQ
#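 AmpC (5.3 nM in the dispensed reagent) in 20 mM phosphate pH 7.0 with 0.01% (detergent screen) or 0.0001% Triton X-100 was preincubated with compounds for 15 min at room temperature. Nitrocefin was then added from an 800 uM solution, and hydrolysis was followed at 480 nm.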
# HCV inhibitor – blocks hepatitis C virus | Huh7.5.1 HCVcc-Cre infection, luciferase reporter, 44 h | Potency, µM (titrated, usually from 41.8 µM), inactives show at the top dose activity change, negative = inhibition, actives largely listed as inhibitors | 340,000 tested, 3.4% active
#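 HCVcc-Cre virus at an moi near 0.5 was added right after compound to cells cultured 4 h from seeding (1,000 cells/well). Luciferase activity was determined 44 h later, 15 min after substrate addition at RT.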
# AmpC inh detg – AmpC beta-lactamase inhibition with detergent present. Potency, µM (doses to about 114 µM), for inactives: at the top dose activity change, negative = inhibition, most hits filed as inhibitors. AmpC hydrolysis of nitrocefin, absorbance 480 nm, 0.01% Triton. 370,000 tested, 0.041% active. P00811. AID 485294;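 further: 0% = no-compound wells and -100% = no-enzyme wells; nearly all actives have a fitted effect of over 25% in size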
#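 20 mM phosphate pH 7.0 + 0.01% (detergent screen) or 0.0001% Triton X-100; 5.3 nM AmpC reagent; cpd preinc 15 min RT; nitrocefin (800 uM stock) to start; A480 q20 s × 4 min; Activity was normalised to no-enzyme and no-compound control wells.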
# The depositor's hits bear a star; ? = inconclusive; / = no result shown. The call rests on the fitted dose curve; in most records, active means well fitted curve in the direction sought with a large enough effect; inconclusive means small, poorly fitted or top-dose-only effect, or another doubt; inactive means no such curve, though single readings can be large; an effect the other way counts as inactive or inconclusive. Unless noted, on the % scale 0 is the no-effect control and ±100 the full control effect; potency means the concentration at half of the fitted maximal effect.
SMILES,Pf growth 96h,Pf growth 48h,AMA1 RON2 block,AmpC inh no detg,HCV inhibitor,AmpC inh detg
CCN1C(=O)c2cccc3c(NC(=O)c4ccc(S(=O)(=O)N(C)C)cc4)ccc1c23,10.4%,11.7µM*,4.8%,97.0%,-26.0%,1.0%
CCOC(=O)/C(C#N)=C/c1ccc(-c2ccccc2)o1,/,/,/,/,/,14.0%
COC(=O)c1nn(-c2nc(-c3ccc(OC)c(OC)c3)cc(C(F)(F)F)n2)cc1[N+](=O)[O-],16.5µM*,-17.3%,-6.3%,-18.0%,12.6%,0.5%
CC(C)c1cc(CN2CCN(CCC#N)CC2)cc(C(C)C)c1O,?,2.33µM*,-8.6%,-35.0%,16.6%,-2.1%
O=C(Nc1ccc2nc(SCCOc3ccccc3)sc2c1)c1ccc2c(c1)OCO2,/,/,/,/,/,22.8%
CCOC(=O)N1CCN(C(=O)C2CCCN(S(=O)(=O)c3c(C)cc(C)cc3C)C2)CC1 (stereo not drawn),10.4µM*,?,-4.1%,166.1%,/,0.2%
O=C(Nc1nc2ccccc2[nH]1)c1cc(F)cc(F)c1,-5.2%,-32.6%,85.0%,-3.2%,3.0%,2.4%
COc1ccc(Cn2cc(C(=O)c3ccc(Cl)cc3)c(=O)c3cc4c(cc32)OCO4)cc1,/,/,/,/,/,-0.7%
CC(C)(C)C(=O)O/N=C(\N)c1ccc([N+](=O)[O-])s1,?,?,-1.7%,-13.3%,?,-9.2%
COc1cccc(C2CC(=O)Nc3cc4c(cc32)OCO4)c1OC(C)C (stereo not drawn),/,/,/,/,/,9.8%
COc1ccc(-n2ccnc2SCC(=O)NO)cc1,?,1.31µM*,41.5%,-21.9%,7.0%,-1.4%
COC(=O)c1c(NC(=S)NN2CCN(C)CC2)sc2c1CCC(C)C2 (stereo not drawn),?,?,21.9%,187.1%,2.82µM*,-5.2%
N#Cc1ccc(Oc2cccc3cccnc23)c([N+](=O)[O-])c1,5.1%,12.1%,6.6%,-6.8%,-1.9%,?
O=C(Nc1ccc(Cl)c(Cl)c1)Nc1ccc(Br)cc1F,4.65µM*,?,17.2%,-34.5%,?,-10.2%
CN(c1cccc(NC(=O)CN(c2cccc(Cl)c2)S(=O)(=O)c2ccc(Cl)cc2)c1)S(C)(=O)=O,0.9%,?,-5.0%,-13.5%,22.4µM*,?
Cc1cc2c(NCCc3ccccc3)ncnc2s1,-0.9%,13.8%,-2.1%,-15.2%,5.62µM*,5.8%
Clc1cccc(-n2ncc3c(NCCCN4CCOCC4)ncnc32)c1,/,/,/,/,/,-2.2%
Cc1ccc(S(=O)(=O)c2cc3cc(C(=O)Nc4ccc(C)cc4C)ccc3oc2=O)cc1,/,/,/,/,/,2.5%
COc1ccccc1NC(=O)Cn1cc(C#N)c2ccccc21,-100.2%,/,1.3%,-18.6%,-5.9%,?
Cc1nnc(N/N=C\c2ccc(-c3ccccc3[N+](=O)[O-])o2)n1N,?,-8.4%,-12.8%,-25.9%,-26.6%,-4.8%
Cc1c(C(C)C)c(=O)n(-c2ccc(S(=O)(=O)NC3CCCCC3)cc2)n1C,?,-6.7%,4.5%,16.9%,5.01µM*,-1.6%
Cc1cccc(C(=O)n2nc(C)c(S(=O)(=O)N3CCOCC3)c2C)c1,/,/,/,/,/,8.7%
O=C(Nc1ccncc1)c1ccc(Cl)c(S(=O)(=O)N2CCCCC2)c1,1.85µM*,?,-4.7%,-10.2%,10µM*,-0.7%
CC(NC(=O)Cn1ncc2c3ccccc3n(Cc3ccc(F)cc3)c2c1=O)c1ccccc1 (stereo not drawn),/,/,/,/,/,2.0%
COc1ccc(C)cc1NC(=O)c1nn(-c2ccccc2)cc1OC,2.94µM*,-71.6%,-9.1%,-21.8%,7.08µM*,-8.3%
SMILES,Pf growth 96h,Pf growth 48h,AMA1 RON2 block,AmpC inh no detg,HCV inhibitor,AmpC inh detg
C=CCNC(=O)C1CCN(c2ccc(S(=O)(=O)N3CCOCC3)cc2Cl)CC1,260.8%,9.28µM*,2.9%,7.7%,-2.6%,0.2%
CC(C)(O)C(Cl)(Cl)Cl,1.69µM*,2.69µM*,/,/,/,/
Cc1ccccc1-c1nc(-c2ccc(NC(=O)c3cccs3)cc2)no1,23.4%,?,0.7%,-58.5%,14.1µM*,-1.5%
COc1ccc(S(=O)(=O)c2c(Nc3ccccc3F)sc(C(=O)c3cccc(OC)c3)c2N)cc1,/,/,/,/,/,-3.6%
Cc1cccc(N2CCN(C(=O)C3CCN(S(=O)(=O)c4c(C)noc4C)CC3)CC2)c1C,?,?,1.4%,106.8%,12.6µM*,2.1%
CCc1cccc(NC(=O)c2coc(=O)c3ccccc23)c1,/,/,/,/,/,-4.4%
CCN(c1cccc(C)c1)S(=O)(=O)c1c(C)nc2sc(C)cn2c1=O,/,/,/,/,/,-7.9%
CC(=O)Nc1ccc(OCc2nnc(-c3ccccc3)o2)cc1,3.7µM*,28.3%,6.7%,-13.3%,5.4%,-10.3%
CN1C(=O)C2(c3ccccc31)N(C)CC(c1ccccn1)C21SC(=S)N(Cc2ccco2)C1=O (stereo not drawn),?,9.28µM*,-24.7%,107.8%,?,-3.8%
CCc1ccc(NCc2cc3ccc(OC)cc3n(CC(=O)Nc3ccc(C)c(Cl)c3)c2=O)cc1,/,/,/,/,/,11.7%
CCN(CC)C(=O)CC(c1cc(OC)c(OC)c(OC)c1)c1c(OC)cc(OC)c2ccc(=O)oc12 (stereo not drawn),11.7µM*,11.7µM*,9.2%,149.4%,3.5%,-0.4%
CCC(C)Nc1nc(-c2cccc(OC)c2O)nc2ccccc12 (stereo not drawn),?,-15.1%,5.3%,-19.1%,2.51µM*,?
CCCCCC[n+]1ccccc1/C=C/c1ccc(N(C)C)cc1,/,/,-9.2%,/,/,/
CCC(C)c1ccc(NC(=O)COc2c(F)c(F)c(C(F)(F)F)c(F)c2F)cc1 (stereo not drawn),2.08µM*,8.2%,36.2%,17.5%,4.2%,-0.1%
COc1ccc(CNC(=O)c2cc3c(=O)n(C)c4ccccc4c3n2C)c(OC)c1,/,/,/,/,/,10.8%
O=C(CN1CCN(Cc2ccc3c(c2)OCO3)CC1)Nc1cc(S(=O)(=O)N2CCCC2)ccc1Cl,?,?,-8.3%,10.0%,6.31µM*,3.6%
CCCCOc1ccccc1Cn1c(=O)sc2ccccc21,/,/,/,/,/,21.7%
CCOC(=O)C1CCN(CC(O)COc2ccc(C(C)=O)cc2)CC1 (stereo not drawn),9.28µM*,/,1.6%,-13.9%,-7.5%,?
CC(C)(C)n1nnnc1C(c1ccc(Cl)cc1)N1CCCc2ccccc21 (stereo not drawn),32.6%,2.33µM*,11.4%,-17.9%,26.0%,-1.8%
COc1ccc(CN(C)CC(=O)Nc2ccccc2C(F)(F)F)cc1,-22.7%,1.9%,22.4%,34.5%,1.3%,-2.4%
